Data reported in PubChem BioAssay AID1851 (National Center for Advancing Translational Sciences (NCATS), 2009).
The whole screen tested about 16,000 compounds, of which about 5,800 (36%) were called active. About 23% were inconclusive and are not listed. The list shows a part of the results. A number with no mark means an inactive call. The call rests on the fitted dose curve; in most records, active means well fitted curve in the direction sought with a large enough effect; inconclusive means small, poorly fitted or top-dose-only effect, or effect the other way; inactive means no such curve, though single readings can be large or run the other way.

These compounds were tested against Cytochrome P450 2C19 (Homo sapiens) (UniProt P33261) (assay: Cytochrome panel assay with activity outcomes). Settings: recombinant CYP, pro-luciferin dealkylation, luminescence, p450-cyp2c19; series mostly up to 57.1 µM.
On the % scale 0 is the no-effect control and ±100 the full control effect.

Cytochrome P450 2C19 (Homo sapiens), sequence (P33261 whole entry, looked up): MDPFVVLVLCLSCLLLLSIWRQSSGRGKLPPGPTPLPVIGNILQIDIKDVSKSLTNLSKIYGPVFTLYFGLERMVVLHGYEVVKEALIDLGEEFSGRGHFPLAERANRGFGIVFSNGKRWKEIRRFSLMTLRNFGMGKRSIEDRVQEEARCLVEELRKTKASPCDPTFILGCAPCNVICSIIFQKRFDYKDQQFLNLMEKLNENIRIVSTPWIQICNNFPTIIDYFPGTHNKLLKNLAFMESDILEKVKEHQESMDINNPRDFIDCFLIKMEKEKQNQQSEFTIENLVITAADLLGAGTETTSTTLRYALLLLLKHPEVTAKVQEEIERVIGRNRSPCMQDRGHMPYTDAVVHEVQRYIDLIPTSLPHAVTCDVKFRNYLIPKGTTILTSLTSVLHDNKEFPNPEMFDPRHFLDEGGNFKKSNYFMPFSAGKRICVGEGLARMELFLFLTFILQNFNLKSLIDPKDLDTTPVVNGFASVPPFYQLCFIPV

Q: CCc1cc2c(NCc3ccco3)ncnc2s1 was tested. Which AC50 did it give?
A: 4.47 µM (active)

Q: How did the AC50 turn out when CCc1cc2c(=O)[nH]cnc2s1 was run?
A: inactive

Q: How did the AC50 turn out when CCc1cc2c(NCCO)ncnc2s1 was run?
A: inactive

Q: With Nc1ccccc1S(N)(=O)=O as the compound, how does the AC50 read?
A: inactive

Q: For Cc1nc(N/N=C/c2ccccc2)nc(N(C)c2ccccc2)c1[N+](=O)[O-], which AC50 is on record?
A: inactive

Q: Cc1ccc2nc(N/N=C/c3ccccc3C#N)nc(-c3ccccc3)c2c1 was tested. Which AC50 did it give?
A: 10 µM (active)

Q: Cc1ccc2nc(N/N=C\c3cccc(C)n3)cc(C)c2c1 was tested. Which activity, negative = inhibition did it give?
A: -12.3% [at 11.4 µM]

Q: Cc1cccc(N2CCN(C(=O)CSCc3c(C)noc3C)CC2)c1C was tested. Which AC50 did it give?
A: 17.8 µM (active)

Q: For Cc1noc(C)c1C(=O)N1CCC2(CCCN(c3ccccc3)C2)CC1, which AC50 is on record?
A: inactive

Q: How did the AC50 turn out when Cc1ccc(NC(=S)Nc2nc(CC(=O)Nc3ccccc3)cs2)cc1 was run?
A: 3.98 µM (active)

Q: COCCn1c(=O)c(-c2cccc(C#N)c2)nc2cnc(N3CCOCC3)nc21 was tested. Which AC50 did it give?
A: inactive

Q: How did the AC50 turn out when CC(C)COc1ccc(C(=O)Nc2scc(-c3ccc(Cl)cc3Cl)c2C(N)=O)cc1 was run?
A: 2.82 µM (active)

Q: For NC(=O)OC[C@H](O)COc1ccc(Cl)cc1, which AC50 is on record?
A: inactive

Q: COc1ccc(C(=O)Nc2scc(-c3ccc(Cl)cc3Cl)c2C(N)=O)cc1 was tested. Which AC50 did it give?
A: 1.26 µM (active)

Q: For Cc1ccc(C2NC(c3ccc(C)cc3)C(C)C(=NO)C2C)cc1 (stereo not drawn), which AC50 is on record?
A: 0.562 µM (active)

Q: Which AC50 does the source give for CN(C)S(=O)(=O)Oc1cccc(C(=O)Nc2ccc(Cl)c(Cl)c2)c1 here?
A: 3.98 µM (active)

Q: How did the AC50 turn out when Cc1nc(SCC(=O)Nc2ccc3c(c2)OCCO3)c2oc3ccccc3c2n1 was run?
A: 0.562 µM (active)

Q: How did the AC50 turn out when CSC1=N/C(=C\c2ccc(Br)o2)C(=O)S1 was run?
A: 10 µM (active)

Q: For O=C(Nc1ccccc1N1CCOCC1)c1ccc([N+](=O)[O-])cc1, which AC50 is on record?
A: inactive

Q: Which AC50 does the source give for C[C@@H]1c2cccc(O)c2C(O)=C2C(=O)[C@@]3(O)C(O)=C(C(N)=O)C(=O)[C@@H](N(C)C)[C@@H]3[C@@H](O)[C@@H]21 here?
A: inactive

Q: For Cc1ccccc1CNc1ncnc2c1ncn2[C@@H]1O[C@@H](CO)[C@H](O)[C@@H]1O, which AC50 is on record?
A: inactive

Q: CN(C)c1ncc2nc(-c3cccc(C#N)c3)c(=O)n(CCC#N)c2n1 was tested. Which AC50 did it give?
A: inactive

Q: With CCOC(=O)c1ccc(NC(=O)C2(c3ccc(OC)cc3)CCOCC2)cc1 as the compound, how does the AC50 read?
A: 2.24 µM (active)

Q: For Cc1c(OC(=O)c2ccc([N+](=O)[O-])cc2)c2c(c[n+]1C)COC(C)(C)OC2, which AC50 is on record?
A: inactive

Q: With CCN1/C(=C/c2ccc3cccc(C)c3[n+]2CC)Sc2ccccc21 as the compound, how does the AC50 read?
A: inactive

Q: With N[C@@H](CSCc1ccc(I)cc1)C(=O)O as the compound, how does the activity, negative = inhibition read?
A: 12.9% [at 11.4 µM]

Q: With Cc1cccc(C)c1OCC(O)CNC(C)(C)C (stereo not drawn) as the compound, how does the AC50 read?
A: inactive

Q: O=S(=O)(c1ccccc1)N1CCC2(CCCN(c3ncccn3)C2)CC1 was tested. Which AC50 did it give?
A: 0.398 µM (active)

Q: Which AC50 does the source give for COc1cccc(-c2[nH]nc3c2C(c2ccsc2)C(C#N)=C(N)O3)c1 (stereo not drawn) here?
A: 0.447 µM (active)

Q: For COc1ccc(NC(=O)N2CCC3(CC2)CCN(C(=O)c2cccc(F)c2)CC3)cc1, which AC50 is on record?
A: inactive

Q: How did the AC50 turn out when Cc1ccnn2cc3c(=O)n(C)c(=O)n(C)c3c12 was run?
A: inactive

Q: For COc1ccc2[nH]cc(CCNc3ncncc3-c3ccc(C(=O)N(C)C)cc3)c2c1, which AC50 is on record?
A: 10 µM (active)

Q: Cc1ccc(NC(=O)C2(NC(=O)c3cccc(N4C(=O)CSC4c4ccccc4)c3)CCCCC2)cc1 (stereo not drawn) was tested. Which AC50 did it give?
A: 28.2 µM (active)

Q: Which activity, negative = inhibition does the source give for C[N+]1(CCCC[N+]2(C)CCCCCCC2)CCCCCCC1 here?
A: 34.1% [at 11.4 µM]

Q: With CCCCCN=c1ccn(Cc2ccccc2)c2ccccc12 as the compound, how does the AC50 read?
A: 0.251 µM (active)

Q: Which AC50 does the source give for CSc1ccc(CNc2ccc(Cl)cc2)cc1 here?
A: 0.02 µM (active)

Q: Which AC50 does the source give for COCC(=O)N1CCC2(CC1)CN(C(=O)Nc1ccccc1)C2 here?
A: 5.01 µM (active)

Q: Which AC50 does the source give for Cc1ccccc1-c1nccc(NCCN2CCOCC2)n1 here?
A: 10 µM (active)

Q: CC1(C)O[C@@H]2O[C@H]([C@H](O)CO/N=C3/[C@H]4O[C@@H]4[C@@H](O)[C@H]4[C@H]3CCn3c(=O)n(-c5ccccc5)c(=O)n34)[C@@H](O)[C@@H]2O1 was tested. Which activity, negative = inhibition did it give?
A: -36.7% [at 11.4 µM]

Q: O=C(CN(c1ccccc1)S(=O)(=O)c1ccccc1)NCCSCc1ccco1 was tested. Which AC50 did it give?
A: 8.91 µM (active)

Q: For O=C(c1ccncc1)N1CCC2(CC1)CN(c1ccccc1)C2, which AC50 is on record?
A: 0.316 µM (active)

Q: With OC1CC2CC[C@H](C1)N2CCCN1c2ccccc2Sc2ccc(Cl)cc21 (stereo partly drawn) as the compound, how does the activity, negative = inhibition read?
A: -19.5% [at 11.4 µM]

Q: COC(=O)CSc1ccc(C#N)c(SCC(=O)OC)c1 was tested. Which AC50 did it give?
A: 11.2 µM (active)

Q: How did the activity, negative = inhibition turn out when O=C(O)CSc1nc2ccccc2[nH]1 was run?
A: 5.01% [at 11.4 µM]

Q: Which AC50 does the source give for CS(=O)(=O)c1ccccc1COC(=O)Nc1ccc(Cl)cc1 here?
A: 2.51 µM (active)

Q: Cc1cnc(CNc2ccnc(-c3cccnc3)n2)cn1 was tested. Which AC50 did it give?
A: inactive

Q: Cn1c(C(=O)Nc2ccccc2)cc2sccc21 was tested. Which AC50 did it give?
A: 2.51 µM (active)

Q: O=C(O)CCC(=O)N1CCN(c2ccccn2)CC1 was tested. Which AC50 did it give?
A: inactive

Q: Nc1ncnc(N(c2ccccc2)C2CCCCC2)c1[N+](=O)[O-] was tested. Which AC50 did it give?
A: inactive

Q: For Nc1ccn([C@@H]2CC[C@H](CO)O2)c(=O)n1, which AC50 is on record?
A: inactive

Q: For NC1(C(=O)O)CC(C(=O)O)C1 (stereo not drawn), which AC50 is on record?
A: inactive

Q: NNC(=O)CNc1cccc(Br)c1 was tested. Which activity, negative = inhibition did it give?
A: -2.2% [at 11.4 µM]

Q: Which AC50 does the source give for O=C1c2ccccc2C(=O)N1CCCCN(C(=O)c1ccc([N+](=O)[O-])cc1)c1ccc(Cl)cc1 here?
A: 4.47 µM (active)

Q: Which AC50 does the source give for COc1ccc(/C=C/C(=O)Nc2nc(C)cc(C)n2)cc1OC here?
A: inactive

Q: How did the AC50 turn out when Cc1ccc2cc3cc(C(=O)N4CCCCC4C)oc3nc2c1 (stereo not drawn) was run?
A: 14.1 µM (active)

Q: For COc1cc(C(=O)OC(C)C(=O)Nc2ccc3c(c2)OCO3)ccc1OCc1c(C)noc1C (stereo not drawn), which AC50 is on record?
A: 14.1 µM (active)

Q: How did the AC50 turn out when COc1ccccc1CN1CC[C@@]2(CCCN(C(=O)c3ccco3)C2)C1 was run?
A: inactive

Q: How did the activity, negative = inhibition turn out when COc1ccc2nccc(SCC(=O)O)c2c1 was run?
A: -14.8% [at 11.4 µM]

Q: COC(=O)C1=C(C)OC(N)=C(C#N)C1C1CCCCC1 (stereo not drawn) was tested. Which AC50 did it give?
A: 0.562 µM (active)

Q: For CCN(CC)CCOC(=O)C(c1ccccc1)c1ccccc1, which AC50 is on record?
A: inactive

Q: CCC(=O)O[C@@H]1[C@H](C)O[C@H](O[C@H]2[C@@H](N(C)C)[C@H](O)[C@@H](O[C@@H]3[C@@H](CC=O)C[C@@H](C)[C@@H](O)/C=C\C=C/C[C@@H](C)OC(=O)C[C@@H](OC(=O)CC)[C@H]3OC)O[C@H]2C)C[C@]1(C)O was tested. Which AC50 did it give?
A: inactive

Q: How did the AC50 turn out when Cc1ccccc1Cn1cnc2c(cnn2C(C)(C)C)c1=O was run?
A: 2 µM (active)

Q: With O=C(c1cnccn1)N1CCC2(CCN(Cc3nccs3)CC2)CC1 as the compound, how does the AC50 read?
A: inactive
